Measurements from PubChem BioAssay (EPA / NIEHS).
Records with an inconclusive call do not appear. Activity calls are given as the source filed them. How the source made its calls: active means hit-call score of the fitted dose curve at least 0.9, where 1 is the maximum; inconclusive means response in the unintended direction; inactive means score below 0.9.

Experiments:
[1] = TOX21_p53_BLA_p2_viability: Viability Assessment in the Tox21 HCT-116 p53 Agonism Beta-lactamase Assay, Phase 2 (AID 2283591);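 further: compound exposure lasted 16 h at 37 °C; actives lower the ATP signal meaning cytotoxicity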
In short: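 HCT116 p53-bla cells, 4000/well, dosed after 5 h plating (217-fold dilution of DMSO stocks) and incubated 16 h at 37C. Viability taken as cellular ATP by CellTiter-Glo luminescence after 30 min RT; signal loss marks cytotoxicity.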

[2] = molecular target: Cellular tumor antigen p53 (Homo sapiens) (UniProt P04637); assay: TOX21_p53_BLA_p2_ratio: Tox21 HCT-116 p53 Agonism Beta-lactamase Assay, Ratio, Phase 2 (AID 2283592)
Sequence of Cellular tumor antigen p53 (Homo sapiens) (P04637 whole entry, looked up): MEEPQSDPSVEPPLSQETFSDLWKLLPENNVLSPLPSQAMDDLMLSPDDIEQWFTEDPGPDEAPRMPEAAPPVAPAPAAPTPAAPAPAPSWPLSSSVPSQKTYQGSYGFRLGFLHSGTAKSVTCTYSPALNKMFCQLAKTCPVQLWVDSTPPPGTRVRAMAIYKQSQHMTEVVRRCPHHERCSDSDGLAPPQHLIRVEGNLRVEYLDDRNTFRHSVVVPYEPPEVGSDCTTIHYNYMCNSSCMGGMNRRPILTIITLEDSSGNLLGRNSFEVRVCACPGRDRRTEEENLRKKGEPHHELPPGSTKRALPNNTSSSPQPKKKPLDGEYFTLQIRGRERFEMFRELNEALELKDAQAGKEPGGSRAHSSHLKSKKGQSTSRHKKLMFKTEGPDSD
In short: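 In this cell-based reporter format, HCT116 cells were dosed with chemicals delivered from DMSO by 217-fold dilution and incubated 16 h at 37C. Emission at 460 and 530 nm after 2 h CCF4-AM loading provided the ratio, fitted upward versus DMSO.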

[3] = TOX21_p53_BLA_p3_viability: Viability Assessment in the Tox21 HCT-116 p53 Agonism Beta-lactamase Assay, Phase 3 (AID 2283593);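 further: cells exposed to compound for 16 h before reading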
In short: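 HCT116 cells, 4000/well, dosed 5 h after plating by pin transfer (217-fold dilution from DMSO stock) and incubated 16 h at 37C, 5% CO2. Viability read as ATP luminescence with CellTiter-Glo after 30 min at room temperature.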

[4] = molecular target: Cellular tumor antigen p53 (Homo sapiens) (UniProt P04637); assay: TOX21_p53_BLA_p5_ratio: Tox21 HCT-116 p53 Agonism Beta-lactamase Assay, Ratio, Phase 5 (AID 2283599)
In short: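 HCT-116 p53-bla cells (4000/well) plated 5 h, dosed with compound (217-fold DMSO dilution) for 16 h at 37 C; CCF4-AM substrate 2 h at room temperature. Activity is the 460/530 nm emission ratio (405 nm excitation), fitted in gain-of-signal direction versus DMSO.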

[5] = TOX21_p53_BLA_p5_viability: Viability Assessment in the Tox21 HCT-116 p53 Agonism Beta-lactamase Assay, Phase 5 (AID 2283600)
In short: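 Compounds, pinned from DMSO at 217-fold dilution, were left on the cells for 16 h. The viability endpoint was ATP content measured by CellTiter-Glo luminescence, where falling signal reflects cytotoxicity.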

[6] = molecular target: Cellular tumor antigen p53 (Homo sapiens) (UniProt P04637); assay: TOX21_p53_BLA_p4_ratio: Tox21 HCT-116 p53 Agonism Beta-lactamase Assay, Ratio, Phase 4 (AID 2283601)
In short: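 HCT-116 p53 beta-lactamase reporter cells (4000/well) preincubated 5 h, then compound (217-fold dilution of DMSO stock) for 16 h at 37C. CCF4-AM substrate added 2 h at room temperature; 460/530 nm emission ratio fitted upward versus DMSO.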

[7] = TOX21_p53_BLA_p4_viability: Viability Assessment in the Tox21 HCT-116 p53 Agonism Beta-lactamase Assay, Phase 4 (AID 2283597);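 further: hits lower the luminescence signal meaning cytotoxicity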
In short: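 We seeded HCT116 p53 reporter cells at 4000/well and waited 5 h. We then added compounds in DMSO at a 217-fold dilution and incubated for 16 h. Viability was read as CellTiter-Glo luminescence after 30 min at RT.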

Measured: outcome

CC1(C)C(O)C(C)(C)C1O (stereo not drawn)
inactive: [1] | [2] | [3] | [4] | [5] | [6]

O=C(NCCNCC(O)COc1ccc(O)cc1)N1CCOCC1 (stereo not drawn)
inactive: [1] | [2] | [3] | [4] | [5] | [6]

Oc1ccc2c(c1)OCO2
inactive: [1] | [2] | [3] | [7] | [5] | [6]

CNCCS(=O)(=O)O
inactive: [1] | [2] | [3] | [4] | [5]
